Inconclusive results are not listed. The source made the active and inactive calls. The call rests on the fitted dose curve; in most records, active means well fitted curve in the direction sought with a large enough effect; inconclusive means small, poorly fitted or top-dose-only effect, or effect the other way, or another doubt; inactive means no such curve, though single readings can be large or run the other way.
Target: Pyruvate kinase PKLR (Homo sapiens) (UniProt P30613)
Assay: Secondary Concentration-Response Assay for Activators of Human Reticulocyte Pyruvate Kinase: for Probe SAR
Conditions: purified hPK-R, ATP production, Kinase-Glo luminescence; series mostly up to 57.5 µM
From the text: NIH Chemical Genomics Center [NCGC]
Wael M. Rabeh, Lyudmila Nedyalkova and Hee-Wan Park [Structural Genomics Consortium, 100 College St. Toronto, Ontario, Canada]
Human pyruvate kinase reticulocyte (hPK-R) enzyme was supplied as a highly purified (>95% pure) preparation from Structural Genomics Consortium in Toronto (Ontario, Canada) and assayed for its ability to generate ATP from ADP using phosphoenolpyruvate (PEP) as a substrate. ATP generation was detected in a coupled reaction by luciferase-mediated luminescence, an ATP-dependent process. Pyruvate kinase substrates, PEP and ADP, were present in the assay at Km and approximately 10-fold below Km respectively. The enzyme was assayed at an intermediate level of activity to screen for both inhibitors and activators.
NCGC Assay Protocol Summary for R-isoform
Three uL of substrate mix (at r.t.) in assay buffer (50 mM Imidazole pH7.2, 50 mM KCl, 7 mM MgCl2, 0.01% Tween 20, 0.05% BSA) was dispensed into white solid bottom 1,536 well microtiter plates so that the final concentrations of substrates in the assay were 0.1 mM ADP and 0.5 mM PEP. 23 nL of compound were delivered by a pin tool and 1 uL of enzyme mix (final concentration of 0.1 nM) in assay buffer (4 degree Celsius) was added. Plates were incubated at room temperature for 1 hour. Two uL of detection mix (Kinase-Glo, Promega; at 4 degree Celsius protected from light) was added and luminescence read by a ViewLux (Perkin Elmer) at 1 second exposure/plate. Data were normalized to the uninhibited (row 31). Additionally, a no enzyme and 5-fold enzyme control was dispensed in row 32, split equally between the two conditions.

Sequence of Pyruvate kinase PKLR (Homo sapiens) (P30613 whole entry, looked up): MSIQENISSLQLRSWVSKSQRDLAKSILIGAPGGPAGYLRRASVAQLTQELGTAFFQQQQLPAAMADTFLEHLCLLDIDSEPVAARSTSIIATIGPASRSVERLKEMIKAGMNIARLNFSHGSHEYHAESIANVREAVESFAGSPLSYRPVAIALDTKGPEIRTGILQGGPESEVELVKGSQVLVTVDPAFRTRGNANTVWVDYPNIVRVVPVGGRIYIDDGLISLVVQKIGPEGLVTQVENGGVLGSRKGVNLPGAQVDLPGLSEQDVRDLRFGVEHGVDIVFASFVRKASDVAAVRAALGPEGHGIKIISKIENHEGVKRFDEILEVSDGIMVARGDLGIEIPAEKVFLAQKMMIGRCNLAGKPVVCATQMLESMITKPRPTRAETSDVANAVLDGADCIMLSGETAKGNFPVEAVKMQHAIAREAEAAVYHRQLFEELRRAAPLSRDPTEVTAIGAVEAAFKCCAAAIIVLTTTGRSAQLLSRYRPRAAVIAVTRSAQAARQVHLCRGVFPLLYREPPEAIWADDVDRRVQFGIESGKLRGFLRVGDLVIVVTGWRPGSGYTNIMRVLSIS

outcome, inactive:
O=C1c2ccccc2C(=O)N1c1cccc2cnccc12, Cc1ccc(NS(=O)(=O)c2ccc3c(c2)CCC(=O)N3)cc1C, Nc1cccc(S(=O)(=O)N2CCCN(S(=O)(=O)c3ccc4c(c3)OCCO4)CC2)c1, COc1cccc(Cn2ncc3c4sc(S(C)=O)cc4n(C)c3c2=O)c1 (stereo not given), Cc1ccc(NS(=O)(=O)c2cc3c(cc2F)NC(=O)CC3)cc1Cl, COc1ccccc1NS(=O)(=O)c1ccc2c(c1)CCC(=O)N2, O=C1CCc2cc(S(=O)(=O)Nc3ccc4ncccc4c3)ccc2N1, CCCCN1C(=O)c2ccccc2C1=O, Cc1ccc(Cl)cc1NS(=O)(=O)c1cc2c(cc1F)NC(=O)CC2, O=C1c2ccccc2C(=O)N1c1cccc2ccncc12, O=C1c2ccccc2C(=O)N1c1ccc(Cl)cc1, O=C1CCc2cc(S(=O)(=O)Nc3cccc4ccccc34)ccc2N1, O=C1CCc2cc(S(=O)(=O)Nc3cccnc3)ccc2N1, CN(C)c1cccc(S(=O)(=O)N2CCCN(S(=O)(=O)c3ccc4c(c3)OCCO4)CC2)c1, Cc1ccc(NS(=O)(=O)c2ccc3c(c2)CCC(=O)N3)cc1Cl, O=C1c2ccccc2C(=O)N1c1cc(=O)c2ccccc2[nH]1, O=C1CCc2cc(Cl)c(S(=O)(=O)Nc3ccc(Cl)c(Cl)c3)cc2N1, Cc1ccc(N2C(=O)c3ccccc3C2=O)c(C)c1, O=C1CCc2cc(S(=O)(=O)Nc3cccc(Cl)c3)ccc2N1, O=C1CCc2cc(S(=O)(=O)Nc3ccc(Cl)cc3)ccc2N1, O=C1c2ccccc2C(=O)N1c1ccc2ncccc2c1, CCNc1cccc(S(=O)(=O)N2CCCN(S(=O)(=O)c3ccc4c(c3)OCCO4)CC2)c1, O=C1c2ccccc2C(=O)N1C1CCCCC1, O=C1c2ccccc2C(=O)N1Cc1ccccn1, O=C1c2ccccc2C(=O)N1c1cnc2ccccc2c1, O=C1CCc2cc(S(=O)(=O)Nc3ccc(F)c(Cl)c3)ccc2N1, O=C1CCc2cc(S(=O)(=O)Nc3cccc(-c4ccccc4)c3)ccc2N1, Cc1cc2c(s1)c1cnn(Cc3ccccc3F)c(=O)c1n2C, O=C1c2ccccc2C(=O)N1c1ccccn1, O=C1c2ccccc2C(=O)N1c1ccncc1, O=C1c2ccccc2C(=O)N1Cc1ccccc1, Cc1c(Cl)cccc1NS(=O)(=O)c1cc2c(cc1Cl)CCC(=O)N2, O=S(=O)(c1ccc2c(c1)OCCO2)N1CCN(S(=O)(=O)c2c(F)cccc2F)CC1, O=C1CCc2cc(S(=O)(=O)Nc3ccc4c(c3)CCC4)ccc2N1, O=C1CCc2cc(S(=O)(=O)Nc3cccc(C(F)(F)F)c3)ccc2N1, O=C1CCc2cc(S(=O)(=O)Nc3ccc4c(c3)OCCO4)ccc2N1, O=C1CCc2cc(S(=O)(=O)Nc3cc(F)cc(Cl)c3)c(F)cc2N1, Cc1cc(NS(=O)(=O)c2ccc3c(c2)CCC(=O)N3)ccc1Cl, O=C1c2ccccc2C(=O)N1Cc1ccncc1, O=C1CCc2cc(S(=O)(=O)NCc3ccccc3)ccc2N1

Source: PubChem BioAssay AID2534 (National Center for Advancing Translational Sciences (NCATS), 2010)
